Data on 40 compounds can be found in PubChem BioAssay (NCI).

Compounds without any hit were thinned out: in the full panel of roughly 83,000, 20% have a hit.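 For each line, cells grew in 96-well plates with the test compound present at a single concentration for 48 hours.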 Calls of active or inactive are those of the source.

In this experiment the test system is MDA-MB-435 melanoma. In words: NCI-60 one-dose screen, 48 h (100 = growth as untreated, 0 = no growth, -100 = all killed). Particulars: 10 µM unless noted. On the procedure: Growth inhibition of the MDA-MB-435 human Melanoma tumor cell line is measured as a screen for anti-cancer activity. Cells are grown in 96 well plates and exposed to the test compound for 48 hours. Compounds are tested at a single concentration, which is 10^-5 M for most compounds. The reported endpoint is percent growth (GI% or GIPRCNT), where numbers from 0 - 100% represent growth inhibition, and numbers from -100% - 0 represent cell death. For example, a value of 40 represents 60% growth inhibition. A value of 0 means no net growth occurred over the course of the experiment. A value of -40 indicates 40% of cells at the beginning of the experiment died by the end of the experiment. A value of -100 means all cells are dead at the end of the experiment.
NCI-60 Human Tumor Cell Lines Screen was performed using the standard one-dose NCI protocol, which is described in more detail at https://dtp.cancer.gov/discovery_development/nci-60/default.htm.
Compounds with GIPRCNT values below 10 were considered active. Activity score was based on GIPRCNT using the following formula: […]
Score is 0 for GIPRCNT values of 100 or above, 50 for GIPRCNT values of 0, and 100 for GIPRCNT values of -100.
With `C#CCNc1nc(NCCNC(=O)CCl)nc(N(C)CCCCc2ccccc2)n1`, the growth is 98.7% (inactive).
The value for `CC(=O)O[C@@H]1CC2C(C)(C)CCCC2(C)C2=C1C(=O)C(C(C)C)=CC2=O` (stereo not given in full) was -28.1% (active); that for `COc1cccc(N2CCN(c3ncnc4cc[nH]c34)CC2)c1` was 42.6% (inactive).
For the compound `COc1ccc2nc(C)cc(Sc3nc4ccccc4s3)c2c1`, the growth was 17.2% (inactive).
Regarding `Clc1cc(Cl)cc(-c2cnc3nonc3n2)c1`, the growth is 103% (inactive).
For `CC(C)CC1NC(=O)C(CC(C)C)N(CO)C1=O` (stereo not given), the growth was 111% (inactive).
For `Cc1cc2nc(CN)[nH]c2cc1C`, the growth is 109% (inactive).
`c1cc(C2CCCCC2)ccc1-c1cnc2nonc2n1`: the growth was -28.4% (active).
The value for `Nc1ccc(C2=NNC(=O)Cc3cc4c(cc32)OCCO4)cc1Cl` was -19.2% (active).
Take `Brc1ccsc1Br`: the growth was 113% (inactive).
For `Cc1cc([N+](=O)[O-])c(C)cc1N`, the growth was 110% (inactive).
Consider `Cc1c2c(cc3c1[nH]c1ccccc13)C=NCC2`, for which the growth is 94.9% (inactive).
In the case of `Cc1cccc(N=NC(=S)NNc2cccc(C)c2)c1`, the growth was 112% (inactive).
With `COc1ccc(/C=C/C(=O)CCC(=O)O)cc1OC`, the growth was 106% (inactive).
For the compound `COc1cccc(C2C(C#N)=C(N)Oc3cc4c(cc32)OCO4)c1` (stereo not given), the growth was -12.3% (active).
For the compound `O=C(/C=C/c1ccccc1)c1c[nH]c2ccccc2c1=O`, the growth is -18.4% (active).
Consider `CC(C)(C)[Si](C)(C)OC1[C@@H](O[Si](C)(C)C(C)(C)C)[C@@H](CNC(=O)NC(=O)NC(=O)CI)O[C@H]1n1cnc2c(NC(=O)Nc3ccccc3)ncnc21` (stereo not given in full), for which the growth was 93.2% (inactive).
For the compound `Cc1cccc2nc3ccccc3c(Nc3ccc(NS(C)(=O)=O)cc3)c12`, the growth was 78.6% (inactive).
Regarding `O=C(N/N=C/c1ccc([N+](=O)[O-])cc1)c1ccccc1Nc1ccnc(C(F)(F)F)c1`, the growth was 90.2% (inactive).
Take `COC(=O)[C@H](Cc1cn(C)cn1)NC(=O)[C@H](CC(C)C)NC(=O)Nc1cc(C(F)(F)F)cc(C(F)(F)F)c1`: the growth was -97.1% [100 µM] (active).
Take `CCCCCCCC/C=C\CCCCCCCC(=O)OCCCCCC`: the growth is 101% (inactive).
Consider `O=C(Nc1ccc(Br)cc1)Nc1cccc(Br)c1`, for which the growth is 47.4% (inactive).
Consider `CC(C)(C)OC[C@@H]1N=C(c2ccc(Br)cc2)Nc2nc3ccccn3c2C1=O`, for which the growth was -13.8% (active).
As for `C=C[C@H]1CCC/C=C/[C@@H]2C[C@H](O)C[C@H]2[C@H](O)/C=C/C(=O)O1`, the growth is 15% (inactive).
For `C=CCN(CC#N)CC=C`, the growth was 101% (inactive).
With `CCc1onc(-c2ccc(OC)cc2)c1-c1ccccc1OCCN(CC)CC` the figure was 90.5% (inactive).
With `COc1ccc(Nc2nc(N)nc3c(=O)[nH]ccc23)cc1` the figure was 113% (inactive); with `CCN(CC)c1ccc(/C=N/N=C(N)N)cc1`, -23% (active); with `CC(=O)O[C@H]1CC[C@]2(C)[C@H]3CC=C4[C@@H]5CC(C)(C)CC[C@]5(C(=O)OCC(COC(=O)C(Cl)Cl)(COC(=O)C(Cl)Cl)NC(=O)C(Cl)Cl)CC[C@@]4(C)[C@]3(C)CC[C@H]2C1(C)C`, 78.6% (inactive).
For the compound `N/C(=N\O)c1ncc(-c2ccc(C(F)(F)F)cc2)c(NC2CCCCCC2)n1`, the growth was -84.2% [100 µM] (active).
With `COc1ncnc2[nH]cc(CN3CCN(c4ccc(F)cc4)CC3)c12`, the growth was 91.9% (inactive).
In the case of `COc1cc(NCCC2CCCCN2)c2ncccc2c1OC` (stereo not given), the growth is -62.6% (active).
Take `CCC(=O)OCc1ccc(OC)cc1`: the growth was 112% (inactive).
In the case of `CCNC(=O)c1ccc2c(c1)nc(-c1ccc(Cl)cc1)n2-c1cc(C(C)(C)C)[nH]n1`, the growth is -20.6% (active).
The value for `C[C@@H]1N=C(c2ccc3ccccc3c2)Nc2nc3ccccn3c2C1=O` was -24.7% (active); that for `C#Cc1cccc(Nc2nc3cc([N+](=O)[O-])ccc3nc2Nc2ccc(O)cc2)c1` was 12.2% (inactive).
With `CN1CCC2(CC1)N=C(SCC(=O)Nc1cnc3ccccc3c1)C(c1ccc(Br)cc1)=N2`, the growth is 1.84% (active).
As to `COc1cc(CN2CCC(N3CCCC3=O)c3ccccc32)cc(OC)c1OC` (stereo not given), the growth is 90.4% (inactive).
`CC(C)CCSc1nc(-c2ccc(F)cc2)c(C#N)c(N2CCCCC2)n1`: the growth is 100% (inactive).
The value for `O=C1Nc2ccc(Br)cc2/C1=N/c1nc(-c2ccccc2)cs1` was 97.8% (inactive).
